4 compounds from PubChem BioAssay (EPA / NIEHS) can be followed below.

Active and inactive are the calls of the source. The calls were made as follows: active = hit-call score of the fitted dose curve at least 0.9, where 1 is the maximum; inactive = score below 0.9.

The nature of experiment [1]: ATG_GLI_CIS: Attagene CIS-FACTORIAL HepG2 Assay for human Zinc Finger Protein GLI1 (AID 2282945). Conditions: HepG2, Attagene cis-factorial reporter mRNA, GLI element; actives raise or lower the signal. In outline: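 Bidirectional curve fits relative to DMSO, using reporter mRNA levels from RT-PCR plus capillary electrophoresis. Cells were HepG2 transiently carrying cis-regulated reporter constructs, harvested 24 h after dosing.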

The target of experiment [2] is Bile acid receptor (Homo sapiens) (UniProt Q96RI1). Put plainly: ATG_IR1_CIS: Attagene CIS-FACTORIAL HepG2 Assay for human Nuclear Receptor Subfamily 1 Group H Member 4 (NR1H4), IR1 submotif (AID 2282946). The settings on record: IR1 reporter transcription, actives raise or lower the signal. In outline:
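Cells (human HepG2) carry transiently transfected cis-promoter reporter transcription units. Compounds are incubated 24 h, total RNA is reverse-transcribed and amplified, and labelled fragments are resolved by capillary electrophoresis. Curves use DMSO as baseline.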

A short description of experiment [3]: ATG_GRE_CIS: Attagene CIS-FACTORIAL HepG2 Assay for human Glucocorticoid Response Elements (GRE) (AID 2282947). The settings on record: HepG2 GRE cis-reporter, Attagene multiplex mRNA; actives raise or lower the signal. In outline: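 Assay uses human hepatoma HepG2 cells transfected with cis-promoter reporter units, exposed 24 h. mRNA from reporters detected by RT-PCR plus capillary electrophoresis; DMSO serves as negative control and baseline.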

Experiment [4] in a line: ATG_ISRE_CIS: Attagene CIS-FACTORIAL HepG2 Assay for human Interferon Regulatory Factor 1 (IRF1) binding to an Interferon-Stimulated Response Element (ISRE) (AID 2282948). Conditions: HepG2 ISRE cis-reporter (Attagene), mRNA transcription readout; actives raise or lower the signal. The gist of the method:
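Transfected HepG2 (multiple reporter transcription units, cis elements) dosed 24 h. RNA → oligo(dT) RT → PCR → 6-FAM primer extension → HpaI → CE. DMSO = negative control/baseline.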

Experiment [5] in a line: ATG_M_32_CIS: Attagene CIS-FACTORIAL HepG2 Assay for M32 Transcription Factor (Internal Marker) (AID 2282949).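 Also: background control marker of the multiplexed CIS panel rather than a real target.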 Conditions: HepG2 Attagene cis-factorial M32 reporter, mRNA; actives raise or lower the signal. In outline:
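Internal background marker read-out: RT-PCR/capillary electrophoresis fluorescence of reporter transcripts from transiently transfected HepG2 cells after 24 h chemical exposure. Activity fitted bidirectionally relative to DMSO negative control.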

Experiment [6] can be described thus: ATG_M_06_CIS: Attagene CIS-FACTORIAL HepG2 Assay for M06 Transcription Factor (Internal Marker) (AID 2282950). The settings on record: HepG2 Attagene CIS-FACTORIAL M06 internal marker reporter; actives raise or lower the signal. In outline:
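Measured 24 h post-dosing in transiently transfected HepG2 cells, this internal-marker endpoint reports reporter mRNA via RT-PCR with fluorescent primer extension and capillary electrophoresis. DMSO served as negative control and baseline for bidirectional fitting.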

The target of experiment [7] is Hypoxia-inducible factor 1-alpha (Homo sapiens) (UniProt Q16665). As to the kind of experiment: ATG_HIF1a_CIS: Attagene CIS-FACTORIAL HepG2 Assay for human Hypoxia Inducible Factor 1 (HIF1A) (AID 2282951). The settings on record: HepG2 Attagene cis-factorial HIF1a reporter transcription; actives raise or lower the signal. In outline: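 Transient MRTU transfection of human HepG2 liver cells, 24 h compound treatment, then total RNA isolation, oligo(dT) reverse transcription, PCR amplification, fluorescent labelling and capillary electrophoresis of reporter fragments. Gain or loss relative to DMSO.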

The target in experiment [8] is Hepatocyte nuclear factor 6 (Homo sapiens) (UniProt Q9UBC0). Put plainly: ATG_HNF6_CIS: Attagene CIS-FACTORIAL HepG2 Assay for human Hepatocyte Nuclear Factor 6 (HNF6) (AID 2282952). The settings on record: HepG2 Attagene cis-factorial HNF6 reporter transcription; actives raise or lower the signal. The gist of the method:
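Transiently transfected HepG2 cells expressing cis-regulated reporter transcription units were exposed to chemical for 24 h in a 24-well format. Reporter transcript abundance was determined by fluorescence capillary electrophoresis.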

The target in experiment [9] is Heat shock factor protein 1 (Homo sapiens) (UniProt Q00613). As to the kind of experiment: ATG_HSE_CIS: Attagene CIS-FACTORIAL HepG2 Assay for human Heat Shock Transcription Factor 1 (HSE) (AID 2282953). The settings on record: HepG2 HSE cis-reporter, Attagene RNA transcription; actives raise or lower the signal. The gist of the method: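 Reporter mRNA induction in HepG2 is measured 24 h after dosing, using transiently transfected multiplexed cis-regulated reporter units. Signal comes from capillary electrophoresis of labelled RT-PCR products, with DMSO as negative control.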

The nature of experiment [10]: ATG_MRE_CIS: Attagene CIS-FACTORIAL HepG2 Assay for human Metal Responsive Element (MRE) (AID 2282954). Conditions: HepG2 MRE cis-reporter transcription, Attagene multiplex; actives raise or lower the signal. In outline: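 After a 24 h chemical exposure, transiently transfected HepG2 cells yield RNA whose reporter sequences are amplified, FAM-labelled and sized by capillary electrophoresis. Curves are fitted bidirectionally relative to DMSO.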

Experiment [11] in a line: ATG_PBREM_CIS: Attagene CIS-FACTORIAL HepG2 Assay for human Phenobarbital-responsive Enhancer Module (PBREM) (AID 2282955). Conditions: HepG2 PBREM cis-reporter, Attagene multiplexed transcription; actives raise or lower the signal. In outline:
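Endogenous transcription factors in human liver HepG2 cells drive a PBREM cis-element reporter, whose transcript level after 24 h treatment is quantified by RT-PCR with capillary electrophoresis; activity fitted in both directions against DMSO.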

Experiment [12] addresses Paired box protein Pax-6 (Homo sapiens) (UniProt P26367). As to the kind of experiment: ATG_Pax6_CIS: Attagene CIS-FACTORIAL HepG2 Assay for human Paired Box 6 (PAX6) (AID 2282956). The settings on record: HepG2 CIS-FACTORIAL PAX6 reporter transcription, RNA readout; actives raise or lower the signal. In outline: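 Transient MRTU transfection of HepG2 → compound exposure 24 h → TriZol RNA, oligo(dT) RT → PCR, 6-FAM primer extension, HpaI cut → capillary electrophoresis; activity fitted both directions against DMSO.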

Experiment [13] is described as follows: ATG_PXRE_CIS: Attagene CIS-FACTORIAL HepG2 Assay for human Pregnane X Receptor Element (PXRE) (AID 2282957). Conditions: HepG2 Attagene CIS-FACTORIAL PXRE reporter, mRNA; actives raise or lower the signal. The gist of the method:
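Cis-element reporter mRNA in human hepatoma HepG2 cells is measured 24 h post-dosing by RT-PCR, primer-extension labeling and capillary electrophoresis; gain or loss of signal is fitted relative to DMSO.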

A short description of experiment [14]: ATG_RORE_CIS: Attagene CIS-FACTORIAL HepG2 Assay for human RAR-related Orphan Receptor Element (RORE) (AID 2282959). Conditions: HepG2 Attagene cis-factorial RORE reporter, mRNA; actives raise or lower the signal. The gist of the method:
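Transient MRTU transfection of human HepG2 liver cells (FuGene 6); 24 h compound exposure; TriZol RNA, oligo(dT) RT, PCR, FAM labeling, HpaI cut, CE fragment analysis. DMSO = negative control/baseline.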

A short description of experiment [15]: ATG_Sox_CIS: Attagene CIS-FACTORIAL HepG2 Assay for human SRY-box transcription factor (SOX) (AID 2282960). Conditions: HepG2 Attagene cis-factorial SOX reporter, mRNA; actives raise or lower the signal. The gist of the method:
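Endogenous factor activity in human liver HepG2 cells carrying transfected cis-regulated reporter units. RNA taken 24 h post-dose, reverse-transcribed, PCR-amplified and sized by capillary electrophoresis. Gain or loss of signal fitted relative to DMSO.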

Experiment [16] addresses Transcription factor Sp1 (Homo sapiens) (UniProt P08047). Put plainly: ATG_Sp1_CIS: Attagene CIS-FACTORIAL HepG2 Assay for human Specificity Protein 1 (Sp1) (AID 2282961). Conditions: HepG2 Sp1 cis-reporter transcription, actives raise or lower the signal. The gist of the method:
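Transient MRTU-transfected HepG2, 24 h compound exposure. Total RNA → oligo(dT) RT → PCR of reporter → 6-FAM primer extension → HpaI digest → CE. Endpoint fitted both directions vs DMSO.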

A short description of experiment [17]: ATG_SREBP_CIS: Attagene CIS-FACTORIAL HepG2 Assay for human Sterol Regulatory Element Binding (SREBP) (AID 2282962). Conditions: HepG2 Attagene cis-factorial SREBP reporter, mRNA; actives raise or lower the signal. The gist of the method:
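Transfected HepG2 (cis-regulated reporter library, endogenous TFs) → compound 24 h → total RNA → oligo(dT) RT → reporter-specific PCR → FAM primer extension, HpaI cut → CE fluorescence. Fit bidirectional vs DMSO.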

Experiment [18] has as its target Signal transducer and activator of transcription 3 (Homo sapiens) (UniProt P40763). Put plainly: ATG_STAT3_CIS: Attagene CIS-FACTORIAL HepG2 Assay for human Signal Transducer and Activator of Transcription 3 (STAT3) (AID 2282963). Conditions: HepG2, Attagene cis-factorial STAT3 reporter transcription; actives raise or lower the signal. In outline: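 After a 24 h compound incubation, total RNA from MRTU-transfected HepG2 cells was converted to cDNA and reporter sequences PCR-amplified, labelled and profiled by capillary electrophoresis. Gain and loss of signal were referenced to DMSO.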

Experiment [19] in a line: ATG_TA_CIS: Attagene CIS-FACTORIAL HepG2 Assay for human TA Basal Promoter (AID 2282964). The settings on record: HepG2 Attagene CIS-factorial TA basal promoter reporter; actives raise or lower the signal. In outline: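 Cis-factorial format in HepG2: reporters report endogenous factors, not chimeric Gal4 fusions. After 24 h treatment, reporter transcripts were measured by RT-PCR-capillary electrophoresis fluorescence, analysed bidirectionally versus DMSO.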

Experiment [20] can be described thus: ATG_PPRE_CIS: Attagene CIS-FACTORIAL HepG2 Assay for human Peroxisome Proliferator-activated Response Element (PPRE) (AID 2282958). The settings on record: HepG2 PPRE cis-element reporter, Attagene transcription factor profiling; actives raise or lower the signal. The gist of the method:
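HepG2, transient MRTU transfection (cis promoter elements, endogenous TFs). 24 h dosing. RNA → oligo(dT) RT → PCR → 6-FAM primer extension → HpaI digest → CE. Bidirectional fit vs DMSO.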

Sequence of Heat shock factor protein 1 (Homo sapiens) (Q00613 whole entry, looked up): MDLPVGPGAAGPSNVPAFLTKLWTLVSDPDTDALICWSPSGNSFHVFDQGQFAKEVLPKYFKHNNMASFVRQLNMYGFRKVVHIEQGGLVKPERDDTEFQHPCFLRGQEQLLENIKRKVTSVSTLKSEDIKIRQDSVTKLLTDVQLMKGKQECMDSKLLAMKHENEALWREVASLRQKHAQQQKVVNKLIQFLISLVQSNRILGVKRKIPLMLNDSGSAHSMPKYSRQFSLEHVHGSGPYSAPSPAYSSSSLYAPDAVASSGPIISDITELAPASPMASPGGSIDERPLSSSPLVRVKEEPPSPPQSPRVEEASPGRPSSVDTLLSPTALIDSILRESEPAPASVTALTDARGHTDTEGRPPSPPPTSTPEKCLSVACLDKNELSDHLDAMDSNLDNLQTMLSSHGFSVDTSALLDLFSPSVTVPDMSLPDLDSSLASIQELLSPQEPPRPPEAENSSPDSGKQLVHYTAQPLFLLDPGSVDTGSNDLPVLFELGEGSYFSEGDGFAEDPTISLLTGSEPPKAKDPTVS
Sequence of Hypoxia-inducible factor 1-alpha (Homo sapiens) (Q16665 whole entry, looked up, the tested form may be a part): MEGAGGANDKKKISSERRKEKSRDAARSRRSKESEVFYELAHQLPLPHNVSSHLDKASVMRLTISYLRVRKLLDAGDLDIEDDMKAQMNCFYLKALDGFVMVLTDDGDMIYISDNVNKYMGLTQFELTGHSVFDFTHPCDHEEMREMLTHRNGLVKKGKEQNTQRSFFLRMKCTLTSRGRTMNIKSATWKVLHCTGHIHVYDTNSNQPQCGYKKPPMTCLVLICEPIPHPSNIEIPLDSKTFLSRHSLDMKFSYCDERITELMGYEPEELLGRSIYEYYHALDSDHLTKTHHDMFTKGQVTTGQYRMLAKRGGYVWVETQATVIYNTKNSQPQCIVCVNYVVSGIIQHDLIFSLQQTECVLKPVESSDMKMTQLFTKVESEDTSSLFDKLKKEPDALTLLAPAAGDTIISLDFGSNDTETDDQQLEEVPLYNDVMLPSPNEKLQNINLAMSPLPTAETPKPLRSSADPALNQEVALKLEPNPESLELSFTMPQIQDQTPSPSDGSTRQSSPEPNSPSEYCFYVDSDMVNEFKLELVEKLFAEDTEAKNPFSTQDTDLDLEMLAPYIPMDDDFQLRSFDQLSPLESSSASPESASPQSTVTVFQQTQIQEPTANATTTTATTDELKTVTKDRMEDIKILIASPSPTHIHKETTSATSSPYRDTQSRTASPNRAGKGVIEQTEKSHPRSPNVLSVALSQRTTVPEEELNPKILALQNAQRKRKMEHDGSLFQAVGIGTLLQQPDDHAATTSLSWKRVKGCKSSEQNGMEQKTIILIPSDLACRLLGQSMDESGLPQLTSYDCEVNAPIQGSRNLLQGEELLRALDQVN
Sequence of Signal transducer and activator of transcription 3 (Homo sapiens) (P40763 whole entry, looked up): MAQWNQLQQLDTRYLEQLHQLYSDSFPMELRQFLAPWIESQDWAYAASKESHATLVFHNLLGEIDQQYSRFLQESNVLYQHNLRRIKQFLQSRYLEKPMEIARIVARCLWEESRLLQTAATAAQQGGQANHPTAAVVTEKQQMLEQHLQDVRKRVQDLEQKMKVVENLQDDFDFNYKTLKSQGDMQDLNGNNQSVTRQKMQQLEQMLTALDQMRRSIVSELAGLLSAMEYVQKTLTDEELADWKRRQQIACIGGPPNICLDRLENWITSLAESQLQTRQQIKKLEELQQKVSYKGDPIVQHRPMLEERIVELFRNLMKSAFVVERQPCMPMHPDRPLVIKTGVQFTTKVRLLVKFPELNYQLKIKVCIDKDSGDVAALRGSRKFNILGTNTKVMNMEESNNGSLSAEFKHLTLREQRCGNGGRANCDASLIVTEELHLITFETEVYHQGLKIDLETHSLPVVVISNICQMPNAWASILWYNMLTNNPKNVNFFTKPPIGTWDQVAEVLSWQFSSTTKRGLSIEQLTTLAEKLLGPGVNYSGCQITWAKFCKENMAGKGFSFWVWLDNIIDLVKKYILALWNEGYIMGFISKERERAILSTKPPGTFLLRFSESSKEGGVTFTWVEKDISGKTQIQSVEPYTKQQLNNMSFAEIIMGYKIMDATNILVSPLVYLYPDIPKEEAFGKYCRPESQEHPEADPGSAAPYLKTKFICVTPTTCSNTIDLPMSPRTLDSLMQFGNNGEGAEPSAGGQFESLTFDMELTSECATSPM
Sequence of Bile acid receptor (Homo sapiens) (Q96RI1 whole entry, looked up, the tested form may be a part): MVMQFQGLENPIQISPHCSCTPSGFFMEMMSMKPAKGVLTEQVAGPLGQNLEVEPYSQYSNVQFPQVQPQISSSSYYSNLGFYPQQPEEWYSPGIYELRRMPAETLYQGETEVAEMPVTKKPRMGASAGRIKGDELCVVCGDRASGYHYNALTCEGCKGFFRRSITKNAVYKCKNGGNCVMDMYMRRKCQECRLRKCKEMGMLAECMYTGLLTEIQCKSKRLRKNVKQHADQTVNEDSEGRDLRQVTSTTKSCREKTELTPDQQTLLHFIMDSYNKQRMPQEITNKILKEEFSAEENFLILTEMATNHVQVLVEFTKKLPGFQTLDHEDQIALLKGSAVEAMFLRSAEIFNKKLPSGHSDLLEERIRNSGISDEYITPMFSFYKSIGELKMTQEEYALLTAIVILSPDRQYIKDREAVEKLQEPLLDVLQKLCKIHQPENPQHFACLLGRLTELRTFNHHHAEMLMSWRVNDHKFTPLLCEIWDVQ
Sequence of Transcription factor Sp1 (Homo sapiens) (P08047 whole entry, looked up): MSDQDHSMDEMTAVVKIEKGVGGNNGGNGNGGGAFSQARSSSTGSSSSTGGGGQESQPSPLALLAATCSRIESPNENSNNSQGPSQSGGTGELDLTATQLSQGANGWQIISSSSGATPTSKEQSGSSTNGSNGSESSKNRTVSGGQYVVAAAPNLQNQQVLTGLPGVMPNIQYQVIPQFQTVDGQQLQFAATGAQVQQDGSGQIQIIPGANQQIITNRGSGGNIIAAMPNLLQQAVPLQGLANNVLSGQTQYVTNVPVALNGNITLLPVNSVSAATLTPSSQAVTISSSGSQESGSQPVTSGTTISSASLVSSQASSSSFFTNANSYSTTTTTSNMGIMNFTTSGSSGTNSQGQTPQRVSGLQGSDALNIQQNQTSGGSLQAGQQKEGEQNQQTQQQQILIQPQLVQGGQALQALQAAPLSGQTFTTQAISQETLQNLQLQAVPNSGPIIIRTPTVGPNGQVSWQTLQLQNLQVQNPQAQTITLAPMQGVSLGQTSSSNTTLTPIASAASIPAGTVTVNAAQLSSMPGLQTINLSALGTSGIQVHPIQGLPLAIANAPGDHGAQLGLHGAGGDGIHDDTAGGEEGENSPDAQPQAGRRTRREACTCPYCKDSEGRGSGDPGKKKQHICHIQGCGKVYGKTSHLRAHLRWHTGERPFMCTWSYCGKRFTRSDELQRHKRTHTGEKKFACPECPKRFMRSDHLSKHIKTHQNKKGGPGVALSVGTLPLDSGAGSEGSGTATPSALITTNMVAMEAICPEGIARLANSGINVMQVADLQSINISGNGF
Sequence of Paired box protein Pax-6 (Homo sapiens) (P26367 whole entry, looked up): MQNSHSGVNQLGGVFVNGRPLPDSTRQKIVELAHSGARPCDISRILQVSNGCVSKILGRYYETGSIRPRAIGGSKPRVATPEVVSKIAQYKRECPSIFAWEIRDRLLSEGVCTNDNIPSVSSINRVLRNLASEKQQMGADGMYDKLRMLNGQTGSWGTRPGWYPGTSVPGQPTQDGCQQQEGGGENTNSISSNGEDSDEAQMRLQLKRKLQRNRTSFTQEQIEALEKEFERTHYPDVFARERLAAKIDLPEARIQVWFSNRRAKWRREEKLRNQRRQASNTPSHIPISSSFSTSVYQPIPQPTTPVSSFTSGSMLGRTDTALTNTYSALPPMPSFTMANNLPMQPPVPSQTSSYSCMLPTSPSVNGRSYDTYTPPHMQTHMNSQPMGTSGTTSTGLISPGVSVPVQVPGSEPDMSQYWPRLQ
Sequence of Hepatocyte nuclear factor 6 (Homo sapiens) (Q9UBC0 whole entry, looked up): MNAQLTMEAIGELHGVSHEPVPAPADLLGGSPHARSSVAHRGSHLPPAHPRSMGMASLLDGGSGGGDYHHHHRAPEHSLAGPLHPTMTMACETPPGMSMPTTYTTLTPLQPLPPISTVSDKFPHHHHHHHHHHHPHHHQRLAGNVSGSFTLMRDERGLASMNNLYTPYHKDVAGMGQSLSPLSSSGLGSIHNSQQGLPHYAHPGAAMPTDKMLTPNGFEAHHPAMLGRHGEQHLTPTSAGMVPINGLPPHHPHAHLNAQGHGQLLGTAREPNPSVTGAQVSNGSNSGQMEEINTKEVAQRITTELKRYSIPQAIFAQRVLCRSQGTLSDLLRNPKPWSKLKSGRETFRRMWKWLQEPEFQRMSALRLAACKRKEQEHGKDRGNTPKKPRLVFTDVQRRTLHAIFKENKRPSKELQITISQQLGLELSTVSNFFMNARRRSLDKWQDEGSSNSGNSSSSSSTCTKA

Turning to `CCCCN(CCCC)CCCC`, the compound was called inactive in experiment [1], in experiment [2], in experiment [3], in [4], in [5] and in [6]. In addition, the outcome in [7], in [8], in experiment [9], in experiment [10], in experiment [11] and in experiment [12] was inactive. Besides, the compound was called inactive in [14], in experiment [15], in experiment [16], in experiment [17], in experiment [18] and in experiment [19]. The AC50 in experiment [13] was 26.5 µM (active).

In the case of `Cc1nc(C)nc(N2C[C@@H](C)N(c3ccnc([C@@H](C)O)n3)[C@@H](C)C2)n1`, the result in experiment [1], in [2], in [3], in experiment [4], in experiment [5] and in experiment [6] was inactive. Besides, the compound was called inactive in experiment [7], in experiment [8], in experiment [9], in experiment [10], in experiment [12] and in [14]. Also, the compound was classed as inactive in experiment [15], in [16], in experiment [17], in [18] and in [19].

For the compound `Oc1ccc2ccccc2c1N=Nc1ccccc1`, the compound was called inactive in [1], in experiment [2], in experiment [4], in experiment [5], in experiment [6] and in [8]. Further, the result in experiment [9], in experiment [12], in experiment [15], in experiment [16], in [17] and in experiment [18] was inactive. Also, the result in experiment [19] was inactive. Moreover, the AC50 was 1.24 µM (active) in experiment [7]; 2.47 µM (active) in [10]; 5.39 µM (active) in experiment [11]; 7.05 µM (active) in [13]; 2 µM (active) in experiment [14].

With `COc1cc(-c2nc(NC(=O)c3cc4cc(C)cc(C)c4n3CC(=O)O)sc2CCC2CCCCC2)c(OC)cc1Cl`, the AC50 in [1] is 100 µM (active); in experiment [4], 12.7 µM (active); in [9] it was 65.7 µM (active); in experiment [10], 6.2 µM (active); in experiment [11] it was 4.42 µM (active); in experiment [12], 14.2 µM (active). Moreover, the AC50 in [14] is 10.4 µM (active); in [15] it was 100 µM (active); in experiment [16], 2.83 µM (active); in experiment [19], 10.3 µM (active). In addition, the compound was classed as inactive in experiment [2], in experiment [3], in [5], in [6], in experiment [7] and in experiment [8]. The compound was called inactive in [13], in [20], in [17] and in experiment [18].

The term AC50 denotes the concentration giving half of the maximal activity seen.
